Bioassay records: PubChem, National Center for Advancing Translational Sciences (NCATS)
Rows were chosen to be rich in hits. Some 20% of all compounds tested hit in one or more screens of this group.
Shiga inhibitor – blocks Shiga toxin action in Vero cells. Vero cells, Shiga toxin protein synthesis inhibition reporter. inhibition, % at 38.7 µM. hit rate 9.2% among 290,000. AID 2315; in the data active = inhibition mostly above about 28%, no sharp cut-off; inactive = mostly below about 43%; also: 0% is about no effect
Pf growth 96h – P. falciparum growth inhibition at 96 hour, primary screen for plastid delayed-death inhibitors; P. falciparum luciferase reporter growth, 96 h; Potency, µM (top dose mostly 28.7 µM), for inactives: top-dose activity change, negative = inhibition, actives largely listed as inhibitors; hit rate 6.9% among 320,000; AID 504834; also: potency is read from the fitted curve at half-maximal effect; % is scaled to controls: 0 for no effect and ±100 for the full control effect
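Delayed-death screen, second-generation endpoint: infected erythrocytes, 2% hematocrit, 0.05% parasitemia final; 96 hours at 37 C, 5% CO2; luciferase detection reagent; luminescence decrease equals reduced growth.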
Cycloheximide cs – counter-screen for Shiga toxin inhibitors: cycloheximide protein synthesis inhibition. cell reporter, cycloheximide protein synthesis inhibition counterscreen. max response, %. hit rate 12% among 300,000. AID 2314; in the data active = max response mostly above about 13%, no sharp cut-off; inactive = mostly below about 14%; also: read at 38.3 µM for the half of the compounds with a filed dose; 0% is about no effect
Pf growth 48h – P. falciparum growth inhibition at 48 hours (one generation). hit rate 5.9% among 310,000. P. falciparum luciferase growth in erythrocytes, 48 h. Potency, µM (highest dose often 28.7 µM), for inactives: at the top dose activity change, negative = inhibition, actives largely listed as inhibitors; also: potency is read from the fitted curve at half-maximal effect; % is scaled to controls: 0 for no effect and ±100 for the full control effect
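Luciferase-expressing parasites in RBCs, 2% Hct / 0.1% parasitemia final; RPMI 1640 + 0.5% Albumax; 37 C, 5% CO2, one generation; luminescence read-out, lower signal = inhibition.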
HCMV inh – inhibitors of human cytomegalovirus | HFF cells, HCMV-luciferase reporter, 72 h; hits give low values | AID 1259415 | hit rate 4.5% among 410,000 | activity change, negative = inhibition, % at 57.5 µM; in the data active = activity change below about -60%; inconclusive = no clear call, values can overlap the other calls; inactive = above about -39%; also: % is scaled to controls: 0 for no effect and ±100 for the full control effect
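Luciferase read-out from HCMV-luciferase-infected HFFs (MOI 1 PFU/cell) 72 h post infection at 37C; compounds added after 16 h cell attachment; activity normalized between buffer-only basal and Salinomycin (10uM) inhibitor controls.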
The depositor's hits bear a star; i = inactive; ? = inconclusive; . = no result shown; [ ] = another dose, or the depositor's remark. Unless noted, calls follow the shape of the dose curve; as a rule, active = well fitted inhibition curve with a large enough effect; inconclusive = small, poorly fitted or top-dose-only effect, or another doubt; inactive = no such curve, though single readings can be large or run the other way.

SMILES	Shiga inhibitor	Pf growth 96h	Cycloheximide cs	Pf growth 48h	HCMV inh
CN(C)c1cccc(C(=O)N2CCCC(CCC(=O)NCc3ccccc3F)C2)c1 (stereo unspecified)	16	?	30*	3.3µM*	-26
Cc1ccc(NC(=O)c2ncn(CC(=O)NCc3ccc4c(c3)OCO4)n2)cc1C	.	.	.	.	64
COC(=O)c1sc2cccc(F)c2c1S(=O)(=O)Nc1cc(OC)cc(OC)c1	.	.	.	.	9
Cc1cccc(NC(=S)NCc2cccs2)c1C	-13	-22%	22*	1%	-32
CC(=O)c1ccc(OCC(O)CN2CCN(CCN3C(=O)c4cccc5cccc(c45)C3=O)CC2)cc1 (stereo unspecified)	-2	-101%	-2	-79%	-84*
Cc1ccc(NS(=O)(=O)c2cccc(C(=O)NCC(c3ccco3)N3CCCCC3)c2)cc1 (stereo unspecified)	-3	12µM*	-2	?	.
O=C(Nc1ccc(N2CCOCC2)cc1)NC1CCCCC1	67*	32%	18*	?	3
COc1cc(NC(=O)CSc2nc3ccccc3cc2C)c(C(=O)O)cc1OC	-10	23%	-1	-5%	-8
CC(NC(=O)c1ccnc(C(C)(C)C)c1)c1ccccc1 (stereo unspecified)	2	-6%	-6	2%	?
CC(=O)Nc1cc(-c2ccc(CO)cc2)cn2c(-c3ccc(F)c(Cl)c3)cnc12	.	.	.	.	-37
COc1ccc(S(=O)(=O)Nc2ccc3c(c2)N(C(C)=O)CCC3)cc1	.	0%	.	2%	-62*
CC(C)N1CCC(N2CCN(Cc3nc4ccccc4s3)CC2CCO)CC1 (stereo unspecified)	2	-23%	9	?	8
COc1ccc(NC(=O)CN2C(=O)C(C)(C)c3cc(S(=O)(=O)N4CCCCC4)ccc32)cc1Cl	.	.	.	.	-8
CC1=C/C(=N\OS(=O)(=O)c2ccccc2)C(C)=CC1=O	18	4.1µM*	8.3*	.	-100*
CCOC(=O)c1c(NC(=O)c2nc(SCC)ncc2Cl)sc2c1CCCC2	.	.	.	.	19
c1ccc(-c2noc(-c3ccco3)n2)nc1	36*	.	29*	224%	35
O=S(=O)(Nc1ccncc1)c1ccc(Cl)c(Cl)c1	.	22%	18*	1%	51
Cc1ccc(NC(=S)NCc2ccc(F)cc2)cc1	.	.	.	.	-6
COc1ccc(C(C)=O)cc1Cn1c(C)c(C(=O)NCc2ccc3c(c2)OCO3)sc1=O	.	.	.	.	23
Nc1ccc2ccc(N)cc2c1	.	.	.	.	-65*
COC(=O)CCC(=O)OC1(C)C(=O)C=C2C=C(C3CC3)N(Cc3ccc(OC)cc3)C=C2C1=O (stereo unspecified)	-6	?	-3	?	4
COCCCN1C(=O)C(CC(=O)NC2CCCCC2)CC(C(=O)N2CCCCCC2)=C1C (stereo unspecified)	.	.	.	.	-9
CCCCCCCCN1C(=O)[C@H](CC(=O)NCC2CCCCC2)C[C@@]2(C(=O)OC)CCCCC=C12	.	.	.	.	16
CC(C)CN(CCCNC(=O)CN1C(=O)COc2ccc(S(=O)(=O)N3CCCCCC3)cc21)CC(C)C	13	?	-3	?	-36
CC(NC(=O)C12CC3CC(C1)CC(n1cncn1)(C3)C2)C12CC3CC(CC(C3)C1)C2 (stereo unspecified)	-5	12µM*	-1	12µM*	-4
SMILES	Shiga inhibitor	Pf growth 96h	Cycloheximide cs	Pf growth 48h	HCMV inh
COc1cc(/C=N/NC(=O)Cn2cnc3c2c(=O)n(C)c(=O)n3C)ccc1O	-5	5%	-1	0%	-26
COC(=O)c1ccccc1OCCOc1ccccc1C(=O)OC	-12	0%	-3	-10%	63
Cc1cc(C(=O)NCC(=O)Nc2c(C)cccc2C)c(C)o1	-4	13%	11	?	2
O=C(COc1ccc(F)cc1)N1CCC(c2ccccc2)C1 (stereo unspecified)	58*	?	43*	157%	41
CCOC(=O)N1CCN(C(=O)c2ccc(NC(=O)c3ccc(C)cc3)cc2)CC1	34	.	31*	?	46
COc1cc(C2CC(=O)Oc3cc4c(cc32)OCO4)cc(OC)c1OC (stereo unspecified)	i	.	2	.	-4
CCC(=O)N1CCc2cc(Br)cc(S(=O)(=O)N3CCC(C(=O)NCCCOC(C)C)CC3)c21	-26	?	6	2.9µM*	10
CC(C(=O)Nc1ccccc1Sc1ccccc1)N(c1ccccc1)S(C)(=O)=O (stereo unspecified)	-10	?	1	?	5
Cc1ccc(-c2nc(C=Nc3cccc(C)c3)c(O)o2)cc1	67	-18%	14	35%	?
Cc1nc2c(-c3ccccc3)c(C)[nH]n2c(=O)c1Cc1ccc(Br)cc1	.	.	.	.	-97*
COc1ccc(CNCCC(c2ccc(C)cc2)c2ccco2)cc1 (stereo unspecified)	.	.	.	.	-78*
COc1ccc(/C=N/NC(=O)c2ccco2)cc1Cn1nc(C)cc1C	67*	-13%	34*	13%	39
O=C(CSc1nc2ccccc2[nH]1)Nc1cccc(S(=O)(=O)N2CCOCC2)c1	-4	16%	-1	-26%	0
O=C(COc1ccc(Cl)cc1Cl)NC(=O)N1CCCCC1	67*	.	45*	103%	16
Cc1cccc(C(=O)OCc2cc(=O)n3nc(C4CC4)sc3n2)c1	.	.	.	.	0
CC(=O)C1=CCC(c2ccc(C)cc2)N(S(=O)(=O)c2ccc(Cl)cc2)C1 (stereo unspecified)	.	.	.	.	-19
CN(C)S(=O)(=O)c1cccc(NC(=O)c2cncc(Br)c2)c1	17	64%	8	25%	-22
Cc1ccc(Nc2c(-c3cc(Br)ccc3F)nc3cc(C)ccn23)cc1	.	.	.	.	-24
COC(=O)c1c(NC(=O)CS(=O)(=O)c2ccc(C)cc2)sc2c1CCCC2	.	.	.	.	0
Cc1ccccc1CC1(CO)CCCN(C(=O)CCCN2CCCCC2=O)C1 (stereo unspecified)	44	?	17*	-3%	-26
CCOc1ccc2[nH]c3c(NCC(C)C)ncnc3c2c1	59*	1.7µM*	33*	2.3µM*	.
O=C(O)c1ccc(N/N=C/c2ccc(C(F)(F)F)cc2)cc1	24	i[5.75 µM]	23	59%	-31
CCC(=O)N1CCc2cc(Br)cc(S(=O)(=O)CC(=O)OC)c21	17	15µM*	10	?	.
FC(F)(F)c1cnc(-c2cnc(-c3ccccn3)nc2)c(Cl)c1	52*	6.6µM*	24	329%	12
Cc1ccc(C(=O)CSc2nnc(-c3ccco3)n2C)cc1	52*	-23%	35*	-9%	-38
CCN1CCN(c2ccc(S(=O)(=O)N3CCCCC3)cc2NC(=O)C(C)Oc2ccc(F)cc2)CC1 (stereo unspecified)	.	-24%	.	8.3µM*	-10
CC(C)Cc1ccc(S(=O)(=O)Nc2cc3c(cc2N2CCOCC2)n(C)c(=O)c(=O)n3C)cc1	.	.	.	.	25
CCOc1ccc(C(=O)OCC(=O)Nc2cc(C)on2)cc1OCC	19	.	15	4%	37
